What was measured:
Assay in all cases: PBM binding z-score (relative to random genomic background probes); higher = stronger binding; sequences stand for … in GC…GCGATTGACAGCGTAGAATGAAGG
[1] = tested on: FXR:RXRa (NR concentration 270 nM, RXRa partner concentration 90 nM)
In short: (§1)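 For binding z-scores, the reference was random background probes on custom Agilent 4×180K protein-binding microarrays. These arrays were incubated 1 h with ligand-free nuclear receptor dimers in PBS pH 7.4, 2% milk, 0.02% Triton X-100, 1 mM DTT, 0.2 mg/mL BSA and 0.4 mg/ml salmon testes DNA. Fluorescence was scanned after antibody detection of each partner (one per run) and regression-normalized.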

[2] = tested on: LXRa:RXRa (NR concentration 270 nM, RXRa partner concentration 90 nM)
In short: as §1

[3] = tested on: LXRa homodimer (NR concentration 270 nM)
In short: as §1

[4] = tested on: LXRb:RXRa (NR concentration 270 nM, RXRa partner concentration 90 nM)
In short: as §1

[5] = tested on: LXRb homodimer (NR concentration 270 nM)
In short: as §1

[6] = tested on: PPARa:RXRa (NR concentration 270 nM, RXRa partner concentration 90 nM)
In short: as §1

[7] = tested on: PPARg:RXRa (NR concentration 180 nM, RXRa partner concentration 90 nM)
In short: as §1

[8] = tested on: PPARg:RXRa 270nM:90nM, anti-RXR (NR concentration 270 nM, RXRa partner concentration 90 nM)
In short: as §1

[9] = tested on: PPARg:RXRa 30nM:10nM, anti-RXR (NR concentration 30 nM, RXRa partner concentration 10 nM)
In short: as §1

[10] = tested on: PPARg:RXRa 90nM:30nM, anti-RXR (NR concentration 90 nM, RXRa partner concentration 30 nM)
In short: as §1

[11] = tested on: PPARg:RXRa DBDmut IVT, anti-RXR (DBD mutation: RXRa K156A/R161A, NR concentration 270 nM, RXRa partner concentration 90 nM)
In short: as §1

[12] = tested on: PPARg:RXRa IVT, anti-PPARg (NR concentration 270 nM, RXRa partner concentration 90 nM)
In short: as §1

[13] = tested on: PPARg DBDmut:RXRa IVT, anti-PPARg (DBD mutation: PPARg1 K132A/R137A, NR concentration 270 nM, RXRa partner concentration 90 nM)
In short: as §1

[14] = tested on: PPARg DBDmut IVT, anti-PPARg (DBD mutation: PPARg1 K132A/R137A, NR concentration 270 nM)
In short: as §1

[15] = tested on: PPARg homodimer (NR concentration 180 nM)
In short: as §1

[16] = tested on: PXR:RXRa (NR concentration 270 nM, RXRa partner concentration 90 nM)
In short: as §1

[17] = tested on: PXR homodimer (NR concentration 270 nM)
In short: as §1

[18] = tested on: RARa:RXR (NR concentration 270 nM, RXRa partner concentration 90 nM)
In short: as §1

[19] = tested on: RARa homodimer (NR concentration 270 nM)
In short: as §1

[20] = tested on: RARb:RXRa (NR concentration 270 nM, RXRa partner concentration 90 nM)
In short: as §1

Row | Sequence | PBM binding z-score [1] | PBM binding z-score [2] | PBM binding z-score [3] | PBM binding z-score [4] | PBM binding z-score [5] | PBM binding z-score [6] | PBM binding z-score [7] | PBM binding z-score [8] | PBM binding z-score [9] | PBM binding z-score [10] | PBM binding z-score [11] | PBM binding z-score [12] | PBM binding z-score [13] | PBM binding z-score [14] | PBM binding z-score [15] | PBM binding z-score [16] | PBM binding z-score [17] | PBM binding z-score [18] | PBM binding z-score [19] | PBM binding z-score [20]
1 | CCGACTGGGGCAGAGAGGTTACCATACCATCCGG | -0.137 | 0.273 | -0.349 | 0.271 | -1.44 | 1.48 | 1.35 | 1.6 | -0.221 | 0.899 | 2.02 | 1.91 | -0.515 | -1.59 | 0.15 | 0.359 | -0.131 | 0.845 | 0.129 | 1.24
2 | CCAGACAGGTGAGAAGGTAACTCACCCTCGATTA | -0.00684 | 0.259 | -0.0683 | 0.491 | -0.394 | 1.09 | 0.731 | 0.509 | -0.0353 | -0.0765 | 0.889 | 0.707 | -0.339 | -0.245 | 0.968 | 0.325 | 0.219 | 0.748 | 0.925 | 0.764
3 | TCAAATAGGTAAAGGTGAAAGTCGAACGATATGA | 0.93 | 1.78 | 0.0504 | 1.72 | 0.00812 | 3.48 | 3.34 | 4.34 | 5 | 4.99 | 3.65 | 3.47 | 1.88 | 0.968 | 2.04 | 1.17 | 0.187 | 1.93 | 0.988 | 2.28
4 | TCTATTAGTTGAAGGTCAACCGACGAGTCCGTTT | 3.86 | 4.66 | 4.55 | 3.9 | 1.95 | 3.95 | 1.56 | 3.57 | 3.89 | 3.78 | 2.82 | 2.45 | 1.21 | 0.836 | 3.86 | 4.22 | 2.78 | 4.4 | 3.23 | 4.02
5 | CCTAGTTGGTCAGGAGGTCACACATCGGATATGA | 3.47 | 3.35 | 2.05 | 3.2 | 0.972 | 4.03 | 3.29 | 3.64 | 1.24 | 2.91 | 1.56 | 3.61 | 1.34 | 0.678 | 3.07 | 4.1 | 1.36 | 4.37 | 1.58 | 3.71
6 | TCTATTAGTTGAAGTGCAACCGACGAGTCCGTTT | 0.802 | 0.953 | 0.178 | 0.755 | 0.464 | 1.02 | -0.119 | 2.15 | 3.77 | 2.88 | 2.28 | 0.306 | 0.956 | 1 | 0.829 | 0.982 | 1.24 | 0.832 | 0.781 | 0.825
7 | GTACCAAGGTGAATAGGTCGTGGATGAGTAGGCG | 1.25 | 1.07 | -0.132 | 0.395 | -0.586 | 2.47 | 1.85 | 2.35 | 0.297 | 1.3 | 2.1 | 2.87 | 0.27 | -0.568 | 1.84 | 0.978 | -0.029 | 2.11 | 0.457 | 2.09
8 | CGTCCAAGGTCAATGCTAGGTCGGTGAAAGCATT | 5.99 | 4.42 | 0.539 | 3.19 | 0.14 | 4.79 | 3.29 | 4.06 | 1.09 | 2.58 | 3.27 | 3.65 | -0.723 | -0.78 | 1.98 | 3.86 | 0.759 | 4.18 | 0.419 | 4.95
9 | ATCTCTAGGTAAAGTACAGTGAAAGATCGATAGA | 0.412 | 0.617 | 0.207 | 0.131 | 0.745 | 0.0903 | 0.761 | 0.842 | 0.832 | 0.623 | 2.11 | 2.03 | 1.17 | 1.25 | 1.14 | 0.119 | 0.479 | 0.369 | 1.59 | 0.586
10 | ATCTCTAGGTAAGGCTCAGTTCAGTGAAGAACGC | 0.198 | 0.107 | 0.412 | 0.0703 | 0.35 | 0.125 | 0.0741 | 0.513 | 0.188 | 0.48 | 1.94 | 1.3 | 0.628 | 1.33 | 0.996 | 0.855 | 1.22 | 0.496 | 0.033 | 0.228
11 | TCTGCTAGGTCAGTTTGTCAGCTAACGAGCTGCC | 0.772 | 0.567 | -0.461 | 0.457 | 0.977 | 1.03 | -0.179 | 1.12 | 1.38 | 1.4 | 2.1 | 2.5 | 0.124 | 0.15 | -0.156 | 0.322 | -0.604 | 0.454 | -0.407 | 2.72
12 | TCTCGGAGGACACGAAGGACAGAGCTTTCCAGAG | 0.358 | -0.306 | -0.452 | -0.355 | -1.07 | -0.0833 | 0.271 | 0.836 | 2.13 | 1.3 | 1.14 | 0.0636 | -0.366 | -1.09 | -0.347 | -0.352 | -0.367 | 0.0176 | -1.01 | 1.54
13 | GGAACGACGGCAAGTTGATAGCAGAGTTTGATGG | -0.255 | -0.528 | -0.627 | -0.839 | -0.999 | -0.669 | 0.538 | -0.859 | -0.288 | -0.679 | -0.476 | -0.312 | -0.309 | -0.721 | -0.705 | -0.547 | 0.0619 | -0.23 | -0.783 | -0.715
14 | GCAGACAGGTGAAACGCAAGTAACTCAGGGTGGC | -0.454 | -0.128 | -0.469 | -0.359 | -0.954 | 0.613 | 0.63 | -0.0352 | -0.456 | -0.429 | 0.725 | 0.495 | -0.728 | -0.714 | -0.578 | -0.359 | -0.754 | -0.0735 | -0.461 | 0.562

From the supplement of paper PMC6555819
